Measurements: PubChem BioAssay (Tox21)
Where “and” joins values, the source holds several entries; their conditions need not be identical. Equal values may be shown once. A structure can be active in one record and inactive in another. Calls of active or inactive are those of the source. Unless noted, the call rests on the fitted dose curve; in most records, active means well fitted curve in the direction sought with a large enough effect in the repeat runs; inconclusive means weak or mixed curves; inactive means no such curve, though single readings can be large; an effect the other way counts as inactive or inconclusive.

Tests used:
[1] = qHTS assay to identify small molecule antagonists of the thyroid receptor (TR) signaling pathway - cell viability counter screen (AID 743064); further: nearly all actives have a fitted effect of over 50% in size; further: potency means the concentration at half of the fitted maximal effect
In short: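 Rat GH3 pituitary tumor cells stably expressing two TR response elements driving luciferase were plated, rested 4 h, then dosed with library compounds and T3 (1 nM final). After 23.5 h at 37 °C, CellTiter-Fluor was added for 30 min and fluorescence recorded.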

[2] = qHTS assay to identify small molecule antagonists of the thyroid receptor (TR) signaling pathway (AID 743065); further: nearly all actives have a fitted effect of over 55% in size; further: potency means the concentration at half of the fitted maximal effect
In short: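 GH3.TRE-Luc rat pituitary cells (two TREs driving luciferase) were dosed with compound, then stimulated with 1 nM T3 (final) for 23.5 h at 37 C. ONE-Glo luminescence was the read-out, with CellTiter-Fluor fluorescence as the cytotoxicity counter-screen.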

[3] = tested on: thyroid hormone receptor (rat, GH3 cells); experiment: qHTS assay to identify small molecule agonists of the thyroid receptor (TR) signaling pathway (AID 743066; calls by dose curve)
[4] = molecular target: Estrogen receptor (Homo sapiens) (UniProt P03372); experiment: qHTS assay to identify small molecule antagonists of the estrogen receptor alpha (ER-alpha) signaling pathway (AID 743069; active means well fitted curve in the direction sought with a large enough effect in the signal ratio in the repeat runs, not every such curve was filed as active; inconclusive means weak or mixed curves, or effect the other way; inactive means no such curve, though single readings can be large or run the other way; the % refers to the signal ratio)
Sequence of Estrogen receptor (Homo sapiens) (P03372 whole entry, looked up): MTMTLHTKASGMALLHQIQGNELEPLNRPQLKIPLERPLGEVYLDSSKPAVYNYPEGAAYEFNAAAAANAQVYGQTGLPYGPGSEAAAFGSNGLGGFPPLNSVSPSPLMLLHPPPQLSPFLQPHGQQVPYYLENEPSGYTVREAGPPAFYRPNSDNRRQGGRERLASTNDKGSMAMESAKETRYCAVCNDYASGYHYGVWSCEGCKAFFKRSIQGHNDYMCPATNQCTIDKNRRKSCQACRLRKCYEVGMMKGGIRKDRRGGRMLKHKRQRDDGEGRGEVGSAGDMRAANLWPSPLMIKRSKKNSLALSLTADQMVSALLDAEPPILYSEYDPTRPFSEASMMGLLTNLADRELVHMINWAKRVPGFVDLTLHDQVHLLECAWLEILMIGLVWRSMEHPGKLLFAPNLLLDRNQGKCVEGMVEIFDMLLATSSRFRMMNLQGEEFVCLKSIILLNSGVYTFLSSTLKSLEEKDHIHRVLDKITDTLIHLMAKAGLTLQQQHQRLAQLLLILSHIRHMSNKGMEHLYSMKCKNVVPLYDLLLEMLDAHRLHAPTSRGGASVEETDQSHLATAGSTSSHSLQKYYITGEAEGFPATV
In short: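 In this cell-based reporter format, GripTite HEK293 cells harbouring ER-alpha-UAS-bla were grown overnight with 2% charcoal-stripped FBS, dosed with DMSO-dissolved compounds, then challenged with 17beta-estradiol. After 18 hr at 37C, beta-lactamase activity was detected by FRET fluorescence.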

[5] = qHTS assay to identify small molecule antagonists of the estrogen receptor alpha (ER-alpha) signaling pathway - cell viability counter screen (AID 743074; calls by dose curve; further: nearly all actives have a fitted effect of over 45% in size)
[6] = molecular target: Estrogen receptor (Homo sapiens) (UniProt P03372); experiment: qHTS assay to identify small molecule agonists of the estrogen receptor alpha (ER-alpha) signaling pathway (AID 743075; calls by dose curve; further: potency means the concentration at half of the fitted maximal effect)
[7] = molecular target: Estrogen receptor (Homo sapiens) (UniProt P03372); experiment: qHTS assay to identify small molecule agonists of the estrogen receptor alpha (ER-alpha) signaling pathway using the BG1 cell line (AID 743079); conditions: BG1Luc4E2 cells, ERE-luciferase agonist, 22 h; activation: at 70.3 µM (top of the series) unless noted; further: nearly all actives have a fitted effect of over 20% in size; further: potency means the concentration at half of the fitted maximal effect
[8] = qHTS assay to identify small molecule antagonists of the estrogen receptor alpha (ER-alpha) signaling pathway using the BG1 cell line (AID 743080; calls by dose curve;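 further: BG1 cells stimulated with 17beta-estradiol alongside compound; nearly all actives have a fitted effect of over 25% in size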)
In short: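 After 5 days in phenol-red-free 10% charcoal-stripped FBS medium, BG1-Luc-4E2 cells were seeded, left 24 h at 37 C, co-treated with compounds and 17beta-estradiol for 21.5 h, then assayed for viability and luciferase.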

[9] = qHTS assay to identify small molecule antagonists of the estrogen receptor alpha (ER-alpha) signaling pathway using the BG1 cell line - cell viability counter screen (AID 743081);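 further: compound given together with 17beta-estradiol as the ER stimulus; nearly all actives have a fitted effect of over 45% in size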
Aromatase (Homo sapiens) = Aromatase (Homo sapiens) (UniProt P11511); experiment: qHTS assay to identify aromatase inhibitors (AID 743083); further: nearly all actives have a fitted effect of over 55% in size; further: potency means the concentration at half of the fitted maximal effect
Sequence of Aromatase (Homo sapiens) (P11511 whole entry, looked up): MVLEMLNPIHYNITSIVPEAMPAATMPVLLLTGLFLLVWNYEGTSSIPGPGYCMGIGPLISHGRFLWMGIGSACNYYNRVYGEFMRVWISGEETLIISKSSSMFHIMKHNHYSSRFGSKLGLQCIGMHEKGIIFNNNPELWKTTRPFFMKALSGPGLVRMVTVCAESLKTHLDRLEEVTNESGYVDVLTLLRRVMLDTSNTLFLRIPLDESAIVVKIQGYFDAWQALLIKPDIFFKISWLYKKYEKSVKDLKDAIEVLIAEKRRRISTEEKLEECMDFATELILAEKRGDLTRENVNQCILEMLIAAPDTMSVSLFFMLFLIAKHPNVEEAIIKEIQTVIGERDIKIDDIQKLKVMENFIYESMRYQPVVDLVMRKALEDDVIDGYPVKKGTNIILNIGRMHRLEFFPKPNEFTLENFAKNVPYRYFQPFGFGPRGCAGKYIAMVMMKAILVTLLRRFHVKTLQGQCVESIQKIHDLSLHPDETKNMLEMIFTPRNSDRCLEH

[10] = qHTS assay to identify aromatase inhibitors - cell viability counter screen (AID 743084);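 further: cells stimulated with testosterone during compound exposure; nearly all actives have a fitted effect of over 55% in size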
[11] = molecular target: Aryl hydrocarbon receptor (Homo sapiens) (UniProt P35869); experiment: qHTS assay to identify small molecule that activate the aryl hydrocarbon receptor (AhR) signaling pathway (AID 743085); further: nearly all actives have a fitted effect of over 15% in size; further: potency means the concentration at half of the fitted maximal effect;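 on activation: HG2L7.5c1 human HepG2 liver cells with stably integrated DRE-driven firefly reporter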
Sequence of Aryl hydrocarbon receptor (Homo sapiens) (P35869 whole entry, looked up): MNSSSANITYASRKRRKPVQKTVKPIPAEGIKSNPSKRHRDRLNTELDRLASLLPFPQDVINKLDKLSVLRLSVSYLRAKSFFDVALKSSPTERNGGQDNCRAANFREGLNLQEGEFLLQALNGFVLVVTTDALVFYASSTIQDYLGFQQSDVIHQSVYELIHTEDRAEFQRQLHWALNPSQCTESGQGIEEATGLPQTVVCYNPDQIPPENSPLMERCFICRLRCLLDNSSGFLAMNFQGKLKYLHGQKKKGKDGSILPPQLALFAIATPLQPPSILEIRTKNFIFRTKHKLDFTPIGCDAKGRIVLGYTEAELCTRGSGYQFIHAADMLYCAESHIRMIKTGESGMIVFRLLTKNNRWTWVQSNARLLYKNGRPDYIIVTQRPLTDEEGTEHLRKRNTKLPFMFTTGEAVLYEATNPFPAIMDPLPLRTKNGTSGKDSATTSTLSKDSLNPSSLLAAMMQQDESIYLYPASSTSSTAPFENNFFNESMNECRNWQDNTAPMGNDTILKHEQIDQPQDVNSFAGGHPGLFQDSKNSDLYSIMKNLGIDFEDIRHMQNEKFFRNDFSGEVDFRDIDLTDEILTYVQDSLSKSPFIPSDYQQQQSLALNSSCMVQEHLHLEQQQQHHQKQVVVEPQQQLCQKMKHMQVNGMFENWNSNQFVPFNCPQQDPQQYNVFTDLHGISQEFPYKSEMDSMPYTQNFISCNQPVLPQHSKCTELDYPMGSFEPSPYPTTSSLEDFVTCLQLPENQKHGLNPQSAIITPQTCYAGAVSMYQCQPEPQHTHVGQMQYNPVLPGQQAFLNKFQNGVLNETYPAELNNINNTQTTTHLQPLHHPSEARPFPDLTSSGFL
In short: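 Compounds were tested in HepG2 hepatocellular carcinoma cells harbouring a stably integrated luciferase gene under control of 20 DREs. Increased reporter signal after 24 h treatment at 37C was taken as AhR activation.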

[12] = qHTS assay to identify small molecule that activate the aryl hydrocarbon receptor (AhR) signaling pathway - cell viability counter screen (AID 743086);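 further: HepG2 liver cells carrying the AhR DRE luciferase reporter; nearly all actives have a fitted effect of over 45% in size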
In short: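 HepG2-AhR-luc (HG2L7.5c1) cells, 4000/well, treated 24 h at 37 C with compound; viability measured as CellTiter-Fluor fluorescence after 30 min in the same wells as the luciferase read.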

[13] = molecular target: Peroxisome proliferator-activated receptor gamma (Homo sapiens) (UniProt P37231); experiment: qHTS assay to identify small molecule antagonists of the peroxisome proliferator-activated receptor gamma (PPARg) signaling pathway (AID 743191; calls by dose curve; further: nearly all actives have a fitted effect of over 30% in size)
Sequence of Peroxisome proliferator-activated receptor gamma (Homo sapiens) (P37231 whole entry, looked up): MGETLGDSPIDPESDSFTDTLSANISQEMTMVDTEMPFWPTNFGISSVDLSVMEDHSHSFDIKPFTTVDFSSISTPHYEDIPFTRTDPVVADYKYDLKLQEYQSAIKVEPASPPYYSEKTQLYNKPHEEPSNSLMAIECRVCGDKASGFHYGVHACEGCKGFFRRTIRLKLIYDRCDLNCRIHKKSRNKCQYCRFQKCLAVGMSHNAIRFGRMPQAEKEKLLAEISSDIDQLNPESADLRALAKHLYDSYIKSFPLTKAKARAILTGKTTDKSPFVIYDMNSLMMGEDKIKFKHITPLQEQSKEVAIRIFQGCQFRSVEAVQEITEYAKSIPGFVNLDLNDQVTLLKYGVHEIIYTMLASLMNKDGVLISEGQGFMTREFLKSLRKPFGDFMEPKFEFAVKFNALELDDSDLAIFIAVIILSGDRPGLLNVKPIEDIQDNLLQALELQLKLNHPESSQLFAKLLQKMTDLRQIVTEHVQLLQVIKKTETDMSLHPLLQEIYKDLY
In short: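 GeneBLAzer PPARg UAS-bla HEK293H cells, 5 h post-plating, exposed to compounds 17 h at 37C. LiveBLAzer B/G FRET substrate added for 1 h at room temperature; beta-lactamase reporter read by fluorescence intensity.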

[14] = qHTS assay for small molecule agonists of the antioxidant response element (ARE) signaling pathway (AID 743202; active means well fitted activation curve with a large enough effect in the signal ratio in the repeat runs, not every such curve was filed as active; inconclusive means weak or mixed curves, or effect the other way; inactive means no such curve, though single readings can be large or run the other way; the % refers to the signal ratio; further: potency means the concentration at half of the fitted maximal effect)
In short: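 HepG2 ARE-bla cells; 16 h treatment at 37 C; FRET-based beta-lactamase fluorescence read after 2 h substrate incubation at room temperature.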

[15] = qHTS assay for small molecule agonists of the antioxidant response element (ARE) signaling pathway - cell viability counter screen (AID 743203; calls by dose curve; further: nearly all actives have a fitted effect of over 55% in size)
In short: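 Viability counter screen: stably transfected ARE-bla HepG2 line, 16 hrs compound exposure at 37C/5% CO2, ATP-based CellTiter-Glo luminescence measured in the reporter wells.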

[16] = qHTS assay for small molecule activators of the heat shock response signaling pathway - cell viability counter screen (AID 743209); further: nearly all actives have a fitted effect of over 50% in size
In short: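 Viability of HSE-bla HeLa cells is measured with CellTiter-Glo in the wells already used for the reporter read. Compound exposure lasts 5 h at 37 C, and luminescence is read after 30 min at room temperature.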

[17] = qHTS assay for small molecule activators of the heat shock response signaling pathway (AID 743210; active means well fitted activation curve with a large enough effect in the signal ratio in the repeat runs, with a control signal flat, not every such curve was filed as active; inconclusive means weak or mixed curves; the % refers to the signal ratio;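 further: HeLa cells with beta-lactamase reporter driven by heat shock elements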)
In short: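 Following overnight attachment, HSE-bla HeLa cells received test compounds for 5 h at 37 C; beta-lactamase activity was then detected via FRET substrate fluorescence.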

[18] = molecular target: Peroxisome proliferator-activated receptor gamma (Homo sapiens) (UniProt P37231); experiment: qHTS assay to identify small molecule agonists of the peroxisome proliferator-activated receptor gamma (PPARg) signaling pathway (AID 743094; active means well fitted activation curve with a large enough effect in the signal ratio in the repeat runs, not every such curve was filed as active; inconclusive means weak or mixed curves, or effect the other way; inactive means no such curve, though single readings can be large or run the other way; the % refers to the signal ratio)
In short: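 Reporter activation was scored by fluorescence of cleaved LiveBLAzer B/G substrate (1 h, room temperature) in PPARg-bla HEK293H cells previously treated 17 h at 37C with DMSO-dissolved compounds.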

[19] = qHTS assay to identify small molecule antagonists of the peroxisome proliferator-activated receptor gamma (PPARg) signaling pathway - cell viability counter screen (AID 743194); conditions: Potency: co-treated with 50 nM rosiglitazone unless noted; further: nearly all actives have a fitted effect of over 55% in size
In short: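 Cytotoxicity counter screen in PPARg-bla HEK293H cells, same wells as reporter assay. Compounds plus 50 nM rosiglitazone (final) for 17 h at 37 C, then viability read by CellTiter-Glo luminescence.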

Measured: Potency

CC(C)Nc1nc(Cl)nc(NC(C)C)n1
not listed: [18] | [19]
inactive: all other assays above

Clc1ccc(C(Cl)(Cl)Cl)cc1
inactive and 30.6 µM (active): [7]
not listed: [19]
inactive: all other assays above

CCC/C=N/O
not listed: [13] | [19]
inactive: all other assays above

CSc1nc(NC(C)C)nc(NC(C)C)n1
not listed: [13] | [14] | [15]
inactive: all other assays above

CCOC(=O)c1ccccc1N
not listed: [13] | [18] | [19]
inactive: all other assays above

C[C@]12CCC(=O)C=C1CC[C@@H]1[C@@H]2CC[C@@]2(C)[C@H]1CC[C@]2(C)O
inactive and 61.4 µM (active): [1]
active: [2] 10.6 µM and 24.5 µM | [6] 2.13 µM [inconclusive] and 4.25 µM [inconclusive] and 1.39 µM [inconclusive] | [7] 376 nM and 106 nM and 179 nM
not listed: [13] | [14] | [18]
inactive: all other assays above

CCOP(=S)(OCC)SCn1c(=O)oc2cc(Cl)ccc21
active: [2] 68.6 µM | Aromatase (Homo sapiens) 65.6 µM | [11] 32.9 µM and 61.1 µM | [14] 9.69 µM
not listed: [15] | [18] | [19]
inactive: all other assays above
